Some test systems named below: NCI-H23 lung; NCI-H226 lung; NCI-H322M lung; HOP-62 NSCLC; NCI-H460 lung; NCI-H522 lung; A549/ATCC NSCLC; 786-0 renal; COLO 205 colon; DU-145 prostate; K-562 leukemia; MALME-3M melanoma; MDA-MB-231 breast; RXF 393 renal; SF-268 CNS; SF-295 CNS; SF-539 CNS; UACC-257 melanoma; M14 melanoma; HCT-15 colon.
What all share (test): NCI-60 one-dose screen, 48 h (100 = growth as untreated, 0 = no growth, -100 = all killed)
What all share (conditions): 10 µM

The panel holds about 83,000 compounds, 20% with a hit somewhere; the sample as a whole holds those more often.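 Treatment: one concentration, 48 hours, 96-well format. Scoring: percent growth, with anything below 10 considered active.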 Unmarked numbers belong to inactive results. Calls of active or inactive are those of the source.

For `O=[N+]([O-])c1ccc(Oc2cc(Cl)c(Cl)cc2Cl)c(C(F)(F)F)c1`, the growth is 111% in the assay with NCI-H23 lung; 94.6% in the assay on NCI-H226 lung; 98.1% with NCI-H322M lung; 95.3% in the assay with HOP-62 NSCLC; 97.7% in the assay on NCI-H460 lung; 87.1% with NCI-H522 lung. Besides, the growth is 91.1% in the assay with A549/ATCC NSCLC; 107% in the assay on 786-0 renal; 122% in the assay with COLO 205 colon; 104% in the assay on DU-145 prostate; 93.8% with K-562 leukemia; 107% in the assay on MALME-3M melanoma. Moreover, the growth is 96.4% with MDA-MB-231 breast; 96.4% in the assay with RXF 393 renal; 101% in the assay on SF-268 CNS; 91.7% with SF-295 CNS; 95.3% with SF-539 CNS; 100% with UACC-257 melanoma. For the same compound, the growth in the assay on M14 melanoma was 101%; in the assay with HCT-15 colon, 92.2%.

As to `COc1cc(-c2cc(/C=C3\C(=O)Nc4cc(Cl)ccc43)[nH]n2)cc(OC)c1OC`, the growth with NCI-H23 lung was 69.7%; in the assay on NCI-H226 lung, 50.4%; with NCI-H322M lung it was 47.5%; with HOP-62 NSCLC, 43.3%; with NCI-H460 lung, 34.7%; with NCI-H522 lung, 31.9%. Also, the growth is 43% with A549/ATCC NSCLC; 93.7% with 786-0 renal; 7.07% (active) in the assay with COLO 205 colon; 43.8% with DU-145 prostate; 23.4% with K-562 leukemia; -22.9% (active) in the assay on MALME-3M melanoma. In addition, the growth was 34.2% in the assay with MDA-MB-231 breast; 75.3% in the assay with RXF 393 renal; 56.7% in the assay with SF-268 CNS; 32.6% with SF-295 CNS; 48.9% in the assay with SF-539 CNS; 78% in the assay on UACC-257 melanoma. Also, the growth is 19.6% in the assay with M14 melanoma and 13.6% in the assay on HCT-15 colon.

Take `O=S(=O)(NCCCNc1nccc(-c2c(-c3ccc(F)cc3)nc3sccn23)n1)c1ccc2ccccc2c1`: the growth with NCI-H23 lung was 66.2%; in the assay with NCI-H226 lung, 57.4%; in the assay on NCI-H322M lung it was 49.6%; with HOP-62 NSCLC, 81.3%; with NCI-H460 lung, 22.7%; in the assay with NCI-H522 lung, 46.2%. In addition, the growth is 28.9% in the assay with A549/ATCC NSCLC; 55.5% in the assay on 786-0 renal; 10.1% in the assay on COLO 205 colon; 46.4% with DU-145 prostate; 3.75% (active) with K-562 leukemia; 50.3% with MALME-3M melanoma. Also, the growth with MDA-MB-231 breast was 34.9%; with RXF 393 renal it was 66.7%; with SF-268 CNS, 40.3%; with SF-295 CNS, 43.7%; with SF-539 CNS, 85.3%; with UACC-257 melanoma it was 56.8%. In addition, the figures for the growth in the assay with M14 melanoma and in the assay on HCT-15 colon were 47.7% and 35.1%, respectively.

For the compound `CC(=O)N(C)c1ccc(Nc2ccc(Nc3ccc(N(C)C(C)=O)cc3)c3c2C(=O)c2ccccc2C3=O)cc1`, the growth is 87.3% in the assay with NCI-H23 lung; 84.2% with NCI-H226 lung; 75.4% in the assay on NCI-H322M lung; 75.2% in the assay with HOP-62 NSCLC; 64.9% in the assay with NCI-H460 lung; 53.8% in the assay on NCI-H522 lung. Besides, the growth in the assay with A549/ATCC NSCLC is 63.5%; with 786-0 renal, 78.7%; in the assay with COLO 205 colon, 70.6%; with DU-145 prostate, 91.2%; in the assay on K-562 leukemia, 55.8%; with MALME-3M melanoma, 113%. Besides, the growth in the assay with MDA-MB-231 breast is 49.3%; in the assay with RXF 393 renal, 81.7%; in the assay on SF-268 CNS, 76.5%; in the assay with SF-295 CNS it was 81.2%; in the assay on SF-539 CNS, 76.3%; in the assay with UACC-257 melanoma, 74.5%. The figures for the growth with M14 melanoma and with HCT-15 colon were 86.1% and 79.8%, respectively.

`CC(=O)c1nc2ccccc2n1CCN1CCN(C)CC1`: the growth with NCI-H23 lung is 46.2%; in the assay with NCI-H226 lung, 90.9%; in the assay on NCI-H322M lung, 31.9%; in the assay with HOP-62 NSCLC, 41%; in the assay on NCI-H460 lung it was 13.1%; with NCI-H522 lung, 0.166% (active). In addition, the growth is 31.2% in the assay on A549/ATCC NSCLC; 78.6% with 786-0 renal; 2.73% (active) in the assay with COLO 205 colon; -3.03% (active) in the assay on DU-145 prostate; 15.3% with K-562 leukemia; 17.6% in the assay on MALME-3M melanoma. The growth with MDA-MB-231 breast was 42.9%; in the assay with RXF 393 renal it was 48%; in the assay on SF-268 CNS it was 48.1%; in the assay with SF-295 CNS, 153%; with SF-539 CNS, 35.3%; with UACC-257 melanoma, 49.8%. Moreover, the growth in the assay on M14 melanoma is 20.5%; with HCT-15 colon, 98.9%.

In the case of `CC(=O)[C@H]1CC[C@H]2[C@@H]3CCC4=CC(=O)C=C[C@]4(C)[C@H]3CC[C@]12C`, the growth was 90% in the assay with NCI-H23 lung; 88.4% in the assay with NCI-H226 lung; 97% in the assay with NCI-H322M lung; 100% with HOP-62 NSCLC; 96.1% in the assay with NCI-H460 lung; 81.4% with NCI-H522 lung. Further, the growth was 94.4% in the assay on A549/ATCC NSCLC; 99.8% in the assay on 786-0 renal; 119% with COLO 205 colon; 108% in the assay with DU-145 prostate; 76.6% in the assay on K-562 leukemia; 89.3% with MALME-3M melanoma. The growth is 100% in the assay with MDA-MB-231 breast; 125% in the assay with RXF 393 renal; 102% with SF-268 CNS; 92.5% with SF-295 CNS; 87.9% in the assay on SF-539 CNS; 87.8% with UACC-257 melanoma. The growth in the assay with M14 melanoma was 107%; in the assay on HCT-15 colon, 106%.

As for `Clc1ccc(-c2cn(-c3ccccc3)c(-c3ccccc3)n2)c(Cl)c1`, the growth was 67.6% with NCI-H23 lung; 40.7% with NCI-H226 lung; -17% (active) in the assay on NCI-H322M lung; 31.6% with HOP-62 NSCLC; -100% (active) in the assay on NCI-H460 lung; 42.6% in the assay on NCI-H522 lung. Also, the growth in the assay with A549/ATCC NSCLC was -8.47% (active); in the assay with 786-0 renal, -50.3% (active); in the assay on COLO 205 colon, -64.3% (active); with DU-145 prostate it was -89.7% (active); in the assay with K-562 leukemia, 24.8%; with MALME-3M melanoma, -43.3% (active). For the same compound, the growth in the assay on MDA-MB-231 breast is -11.7% (active); in the assay on RXF 393 renal, 41.3%; in the assay on SF-268 CNS, -26.7% (active); in the assay on SF-295 CNS, 19.5%; with SF-539 CNS, -22.2% (active); in the assay with UACC-257 melanoma, 52.2%. Besides, the growth was 16.7% in the assay with M14 melanoma and -71.4% (active) with HCT-15 colon.
